Drawing on PubChem BioAssay, this text covers composite z-score for eleven molecules.

A short description of this assay: COS7 lysate on small-molecule microarray, probe aHis, 635 nm (AID 1123).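 Further: z-score combines 667nm fluorescence intensity with signal-to-noise per printed compound spot.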 The conditions noted are these: COS7 cell lysate, fluorescence, higher = more signal.
Regarding `CSCC[C@@H]1NC(=O)CC=C[C@@H](C)COC(=O)[C@H](C)COC1=O`, the composite z-score is -0.808.
In turn, `CC1(C)O[C@H]2O[C@H]([C@H](O)CON=C3[C@H]4CCn5c(=O)n(-c6ccccc6)c(=O)n5[C@H]4[C@H](O)[C@@H]4O[C@H]34)[C@H](O)[C@H]2O1` gave a composite z-score of -0.337.
Turning to `COc1cccc([C@H]2Oc3ccc(OC)cc3C(=NO[C@@H](C)c3cc(-c4c(C)cc(C)cc4C)no3)[C@@H]2O)c1`, the composite z-score is -0.552.
For the molecule `CC(=O)OC[C@H]1O[C@H](C#CCCc2ccccc2)C=C[C@@H]1OC(C)=O`, the composite z-score worked out at 2.2.
For `CC(C)=CCCC(C)=CCON=C1C[C@@H](O)[C@@H](O)[C@@H]2[C@@H]3C(=O)N(C4CCCCC4)C(=O)[C@@H]3CC[C@H]12`, the composite z-score turned out to be 0.0252.
Take `COC(=O)[C@H](C)NC(=O)CCC1CC(OC(=O)NCc2ccc3c(c2)OCO3)CC2(CCCC(COC(=O)NCCc3ccc(Cl)cc3)O2)O1` (stereo partly specified): the composite z-score stood at 0.043.
`COC(=O)[C@H](C)NC(=O)CCC1CC(OC(=O)NCCc2ccc(F)cc2)CC2(CCCC(COC(=O)NCC3CCCCC3)O2)O1` (stereo partly specified) displayed a composite z-score of 1.52.
The molecule `CCN1C(=O)[C@H]2[C@H]3[C@H](O)[C@H](O)CC(=NO[C@H](C)c4cn([C@H](CO)Cc5ccccc5)nn4)[C@@H]3CC[C@H]2C1=O` yielded a composite z-score of 0.785.
In the case of `CCN1C(C)=C(C(=O)OC)[C@@H](c2ccccc2)N2C(=O)[C@](O)(C(=O)OC)CC(C(C)=O)=C12` it was -0.0478; in that of `C=CC[C@@H]1C=C[C@H](ON=C(C)CCN2CCCCc3nc(C)c(C)cc32)[C@@H](CO)O1`, 0.588; in that of `CC(C)=NOC(C)CN1CCCCc2nc(C)c(C)cc21` (stereo unspecified), 0.951.
